Compound activity: PubChem BioAssay, National Center for Advancing Translational Sciences (NCATS)
Hits are enriched below; roughly 19% of the tested compounds scored in any of these assays.
KB-V1 cytotox = kills drug-selected multidrug resistant KB-V1 cells. KB-V1 MDR cells viability, CellTiter-Glo, 72 h. Potency, µM (series often up to 46.1 µM), usual class: cytotoxic. hit rate 3.4% among 400,000; also: nearly all actives have a fitted effect of over 60% in size
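Potencies derive from concentration-effect curves fitted to normalized luminescence (CellTiter-Glo) of KB-V1 cells treated for 72 h at 37 degrees C in phenol-red-free DMEM containing 10% FBS.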
TDP1 cell noCPT = qHTS for Inhibitors of human tyrosyl-DNA phosphodiesterase 1 (TDP1): qHTS in cells in absence of CPT; hit rate 15% among 420,000; AID 686978, 2013; DT40 Tdp1-/- hTDP1 cells, no CPT, ATP luminescence, 48 h; Potency, µM (doses to about 46.2 µM), hits mostly inhibitors; also: nearly all actives have a fitted effect of over 55% in size
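Growth of hTDP1-complemented DT40 Tdp1-knockout cells is measured by ATP luminescence after at least 48 hr compound exposure at 37 °C, with DMSO substituting for the 20 nM CPT used in the parallel screen.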
KB-3-1 cytotox = KB-3-1 parental cell cytotoxicity | KB-3-1 viability, CellTiter-Glo ATP luminescence, 72 h | Potency, µM (series often up to 46.1 µM), usual class: cytotoxic | hit rate 1.4% among 400,000; also: nearly all actives have a fitted effect of over 60% in size
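72 h, 37 °C compound treatment of KB-3-1 parental cells; CellTiter-Glo added, 10 min, luminescence read. Data corrected against DMSO-only plates and normalized before curve fitting.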
HT1080 IDH1KD tx = HT-1080 IDH1 knockdown cell toxicity (counter line). HT-1080 IDH1 knockdown viability, ATP luminescence, 48 h. Potency, µM (series often up to 46.1 µM), actives largely listed as cytotoxic. hit rate 2% among 360,000. AID 686971
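CellTiter-Glo luminescence after 48 h compound exposure at 37 degrees C of IDH1-knockdown HT-1080 cells in 5% FBS RPMI. %Activity scaled between DMSO wells and cell-free media wells, with curves fitted and assigned curve classes.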
HT1080-NT tox = kills 2HG-producing HT-1080-NT fibrosarcoma cells. HT-1080-NT fibrosarcoma viability, CellTiter-Glo ATP luminescence, 48 h. AID 686970. hit rate 1.6% among 360,000. Potency, µM (titrated, usually from 46.1 µM), actives largely listed as cytotoxic;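 also: NT is the 2HG producing partner of a matched IDH1 knockdown line; nearly all actives have a fitted effect of over 55% in size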
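Toxicity toward the 2HG-producing NT line was scored as %Activity, normalised to DMSO and no-cell wells, from CellTiter-Glo luminescence after 48 hours' treatment.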
DT40 TDP1 CPT = growth inhibition of DT40 Tdp1-/-;hTDP1 cells with camptothecin (screen for TDP1 inhibitors); chicken DT40 Tdp1-/-;hTDP1 cells + 20 nM CPT, ATP luminescence, 48 h; Potency, µM (highest dose often 46.2 µM), hits mostly inhibitors; hit rate 12% among 420,000; also: nearly all actives have a fitted effect of over 55% in size
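Chicken DT40 Tdp1-/- cells stably complemented with human TDP1 were seeded at 400 cells/well in medium containing 20 nM camptothecin, exposed to pin-transferred compounds, and grown at 37 °C for at least 48 hr. Viability was read as ATP luminescence.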
Large screens that a line does not name were inactive; ! = not active in a repeat. Calls follow the shape of the dose curve; as a rule, active = well fitted curve in the direction sought with a large enough effect; inconclusive = small, poorly fitted or top-dose-only effect, or another doubt; inactive = no such curve, though single readings can be large; an effect the other way counts as inactive or inconclusive.

CCN1CCN(Cc2c(O)ccc3c(=O)c(-c4ccccc4OC)coc23)CC1	none
S=C1NCCOCCOCCOCCNC(=S)N2CCOCCOCCN1CCOCCOCC2	none
Cn1cccc1/C=N/N1CCN(Cc2ccccc2)CC1	none
CC(C)CNC(=O)C(=O)NCC1OCCCN1S(=O)(=O)c1ccc2c(c1)OCCO2 (configuration not stated)	none
COc1ccc(N2CCN(c3oc(-c4ccccc4C)nc3S(=O)(=O)c3ccccc3)CC2)cc1	TDP1 cell noCPT 9.2µM, DT40 TDP1 CPT 12µM (no result: HT1080 IDH1KD tx, HT1080-NT tox)
O=c1oc(-c2ccccc2)c(-c2ccccc2)c2ccccc12	TDP1 cell noCPT inconclusive, DT40 TDP1 CPT inconclusive
CC1CCCCN1C(=O)Cn1cnc2cc([N+](=O)[O-])ccc2c1=O (configuration not stated)	TDP1 cell noCPT 18µM, DT40 TDP1 CPT 15µM
Nc1ccc(CC(N)c2csc(Nc3nncc4ccccc34)n2)cc1 (configuration not stated)	KB-V1 cytotox 23µM, TDP1 cell noCPT inconclusive, KB-3-1 cytotox inconclusive, HT1080-NT tox inconclusive, DT40 TDP1 CPT inconclusive
COc1cc(C(C[N+](=O)[O-])c2c(N)n(C)c(=O)n(C)c2=O)ccc1O (configuration not stated)	KB-V1 cytotox inconclusive, TDP1 cell noCPT 6.5µM, KB-3-1 cytotox inconclusive, HT1080 IDH1KD tx 21µM, HT1080-NT tox inconclusive, DT40 TDP1 CPT 6.5µM
CC1=NOC(=O)/C1=C/c1ccc2c(c1)OCO2	TDP1 cell noCPT inconclusive, DT40 TDP1 CPT 9.2µM
C=CCn1cc(C(=O)N2CCc3ccccc3C2)c(=O)c2cc(S(=O)(=O)N(CC)CC)ccc21	TDP1 cell noCPT 18µM, DT40 TDP1 CPT inconclusive
CC(C)(C)c1ccc(C(=O)NC(=S)NNC(=O)c2cccs2)cc1	KB-V1 cytotox inconclusive, TDP1 cell noCPT 13µM, KB-3-1 cytotox 2.59µM, HT1080 IDH1KD tx inconclusive, HT1080-NT tox inconclusive, DT40 TDP1 CPT 23.1µM
CCOc1ccc(-c2nc(CNC(=O)NC3CCCCC3)c(C)o2)cc1	none (no result: HT1080 IDH1KD tx, HT1080-NT tox)
COc1ccc(NC(=O)C2CCCN2S(=O)(=O)c2cccc3cccnc23)c(OC)c1 (configuration not stated)	KB-V1 cytotox inconclusive, TDP1 cell noCPT inconclusive, DT40 TDP1 CPT inconclusive
COc1ccc(CCN2CC(C(=O)N(C)Cc3ccccn3)CCC2=O)cc1 (configuration not stated)	none
CCCc1nc(SCC(=O)N2CCOCC2)c2c(C)c(C)sc2n1	KB-V1 cytotox 9.2µM, TDP1 cell noCPT inconclusive
CC(C)CN(C(=O)COc1ccc(C(C)(C)C)cc1)C1CCS(=O)(=O)C1 (configuration not stated)	KB-V1 cytotox inconclusive, TDP1 cell noCPT 23µM
COc1ccccc1CNC(=O)C(=O)NCC(c1ccc2c(c1)OCO2)N1CCOCC1 (configuration not stated)	TDP1 cell noCPT inconclusive, DT40 TDP1 CPT inconclusive (no result: HT1080 IDH1KD tx, HT1080-NT tox)
Cc1ccc(C(O)c2ncc(-c3ccccc3C)[nH]2)cc1F (configuration not stated)	TDP1 cell noCPT inconclusive, DT40 TDP1 CPT inconclusive
O=C(O)c1ccc(NC(=O)c2cccc(N3C(=O)C4C5CCC(C5)C4C3=O)c2)cc1 (configuration not stated)	KB-V1 cytotox inconclusive
N=c1c2c(-c3ccccc3)c(-c3ccccc3)n(Cc3ccco3)c2ncn1Cc1ccccc1	none
CC(C)CCNC(=O)CNC(=O)c1cccs1	KB-3-1 cytotox inconclusive
c1ccc2c(c1)oc1c(NCCCn3ccnc3)ncnc12	DT40 TDP1 CPT inconclusive
O=C(Nc1cc(N2CCOCC2)ncn1)c1ccc(F)cc1	TDP1 cell noCPT 5.8µM, KB-3-1 cytotox 16µM
CCOC(=O)Cn1c(S(=O)(=O)Cc2ccc(Cl)cc2)nc(-c2ccccc2)c1-c1ccccc1	KB-V1 cytotox 7.31µM, TDP1 cell noCPT 16.4µM, KB-3-1 cytotox inconclusive, HT1080 IDH1KD tx inconclusive, HT1080-NT tox inconclusive, DT40 TDP1 CPT 18.4µM
CC(=NO)c1ccc2c(c1)Cc1cc([N+](=O)[O-])ccc1-2	KB-V1 cytotox 7.31µM, TDP1 cell noCPT 13µM, KB-3-1 cytotox 14.6µM, DT40 TDP1 CPT inconclusive
